Assay [1] concerns the target T1, Ephrin type-B receptor 2 (Homo sapiens) (UniProt P29323).
T1 sequence (whole entry): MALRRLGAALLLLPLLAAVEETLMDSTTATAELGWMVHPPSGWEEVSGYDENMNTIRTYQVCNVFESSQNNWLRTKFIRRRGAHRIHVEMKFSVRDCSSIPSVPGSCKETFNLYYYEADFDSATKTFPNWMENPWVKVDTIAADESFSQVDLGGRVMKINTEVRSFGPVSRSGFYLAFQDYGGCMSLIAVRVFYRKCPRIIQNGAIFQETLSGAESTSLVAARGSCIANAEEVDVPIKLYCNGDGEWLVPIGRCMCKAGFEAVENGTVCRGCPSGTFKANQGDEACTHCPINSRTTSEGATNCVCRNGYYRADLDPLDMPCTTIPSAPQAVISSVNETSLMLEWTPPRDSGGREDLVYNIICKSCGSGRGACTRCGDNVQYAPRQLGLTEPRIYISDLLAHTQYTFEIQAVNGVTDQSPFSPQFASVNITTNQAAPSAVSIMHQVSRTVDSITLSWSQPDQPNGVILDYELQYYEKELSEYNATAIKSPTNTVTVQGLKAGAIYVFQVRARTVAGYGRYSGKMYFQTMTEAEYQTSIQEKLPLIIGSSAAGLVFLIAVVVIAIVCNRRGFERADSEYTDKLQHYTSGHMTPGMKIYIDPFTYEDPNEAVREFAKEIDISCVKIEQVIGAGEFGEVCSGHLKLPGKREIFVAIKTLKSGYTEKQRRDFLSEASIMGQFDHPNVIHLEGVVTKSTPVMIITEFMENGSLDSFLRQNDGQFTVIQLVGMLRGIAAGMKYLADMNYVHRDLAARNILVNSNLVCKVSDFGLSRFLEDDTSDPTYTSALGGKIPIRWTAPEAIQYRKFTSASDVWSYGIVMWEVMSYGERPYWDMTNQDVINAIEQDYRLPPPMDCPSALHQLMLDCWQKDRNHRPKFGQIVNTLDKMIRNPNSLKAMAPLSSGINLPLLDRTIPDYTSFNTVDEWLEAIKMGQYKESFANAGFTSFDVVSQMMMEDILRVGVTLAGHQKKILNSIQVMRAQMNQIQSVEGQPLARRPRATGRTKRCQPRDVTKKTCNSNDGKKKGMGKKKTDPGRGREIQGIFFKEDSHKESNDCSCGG
The settings on record: at 1 µM.

Assay [2] addresses T2, Ephrin type-B receptor 3 (Homo sapiens) (UniProt P54753).
T2 sequence (whole entry): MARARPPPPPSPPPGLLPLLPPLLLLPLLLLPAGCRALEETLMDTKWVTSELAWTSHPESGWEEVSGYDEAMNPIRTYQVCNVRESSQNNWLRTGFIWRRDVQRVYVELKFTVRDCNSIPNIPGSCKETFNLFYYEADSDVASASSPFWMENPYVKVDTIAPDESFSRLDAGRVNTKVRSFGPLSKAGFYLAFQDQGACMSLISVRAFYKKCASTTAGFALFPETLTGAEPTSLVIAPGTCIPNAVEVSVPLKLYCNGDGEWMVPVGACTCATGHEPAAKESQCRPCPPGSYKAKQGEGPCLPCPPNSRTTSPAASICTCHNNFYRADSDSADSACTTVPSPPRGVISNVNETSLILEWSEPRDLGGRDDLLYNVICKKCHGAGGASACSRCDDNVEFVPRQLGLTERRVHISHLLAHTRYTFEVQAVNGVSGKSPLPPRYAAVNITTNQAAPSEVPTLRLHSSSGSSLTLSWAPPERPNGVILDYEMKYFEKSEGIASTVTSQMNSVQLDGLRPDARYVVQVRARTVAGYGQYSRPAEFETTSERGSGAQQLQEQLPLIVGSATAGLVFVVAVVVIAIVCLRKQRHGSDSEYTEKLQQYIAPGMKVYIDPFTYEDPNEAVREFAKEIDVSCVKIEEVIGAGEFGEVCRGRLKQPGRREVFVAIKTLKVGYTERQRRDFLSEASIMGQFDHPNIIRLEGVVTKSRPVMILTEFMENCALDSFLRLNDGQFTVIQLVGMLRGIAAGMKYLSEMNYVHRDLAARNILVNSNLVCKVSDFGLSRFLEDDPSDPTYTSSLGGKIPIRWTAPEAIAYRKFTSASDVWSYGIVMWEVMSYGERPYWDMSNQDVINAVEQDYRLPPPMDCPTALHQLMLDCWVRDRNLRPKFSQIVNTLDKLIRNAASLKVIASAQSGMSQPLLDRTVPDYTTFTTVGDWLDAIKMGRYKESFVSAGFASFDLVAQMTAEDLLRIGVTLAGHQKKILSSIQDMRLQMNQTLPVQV
The settings on record: at 0.1 µM.

In assay [3] the target is T2, Ephrin type-B receptor 3 (Homo sapiens). The conditions noted are these: at 1 µM.
Assay [4] has as its target T3, Ephrin type-B receptor 4 (Homo sapiens) (UniProt P54760).
T3 sequence (whole entry): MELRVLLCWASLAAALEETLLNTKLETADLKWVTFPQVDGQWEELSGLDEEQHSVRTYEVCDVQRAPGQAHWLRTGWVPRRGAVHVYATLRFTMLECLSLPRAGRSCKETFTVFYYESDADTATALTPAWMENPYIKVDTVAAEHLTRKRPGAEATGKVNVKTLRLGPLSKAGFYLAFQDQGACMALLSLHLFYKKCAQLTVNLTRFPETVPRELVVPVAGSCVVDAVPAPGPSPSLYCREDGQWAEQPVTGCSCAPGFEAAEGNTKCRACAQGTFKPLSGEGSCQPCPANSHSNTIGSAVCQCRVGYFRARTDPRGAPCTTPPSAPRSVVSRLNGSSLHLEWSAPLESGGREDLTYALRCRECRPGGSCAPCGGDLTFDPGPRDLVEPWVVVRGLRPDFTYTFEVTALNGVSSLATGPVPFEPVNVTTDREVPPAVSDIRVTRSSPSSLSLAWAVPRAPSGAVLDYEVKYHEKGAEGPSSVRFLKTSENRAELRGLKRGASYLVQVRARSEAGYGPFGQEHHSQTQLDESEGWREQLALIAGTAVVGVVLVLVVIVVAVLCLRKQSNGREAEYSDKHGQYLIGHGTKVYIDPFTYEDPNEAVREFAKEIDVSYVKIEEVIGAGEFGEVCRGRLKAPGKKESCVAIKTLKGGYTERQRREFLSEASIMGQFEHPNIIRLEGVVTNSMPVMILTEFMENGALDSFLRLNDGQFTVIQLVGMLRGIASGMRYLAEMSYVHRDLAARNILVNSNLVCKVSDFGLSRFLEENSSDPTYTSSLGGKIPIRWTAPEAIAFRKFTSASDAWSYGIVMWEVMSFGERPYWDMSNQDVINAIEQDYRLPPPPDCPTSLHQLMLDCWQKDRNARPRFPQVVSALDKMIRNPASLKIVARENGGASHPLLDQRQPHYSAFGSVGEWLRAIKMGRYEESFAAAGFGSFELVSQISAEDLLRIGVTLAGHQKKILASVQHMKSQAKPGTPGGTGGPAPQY
The settings on record: at 0.1 µM.

The target of assay [5] is T3, Ephrin type-B receptor 4 (Homo sapiens). The conditions noted are these: at 1 µM.
Assay [6] has as its target Receptor tyrosine-protein kinase erbB-2 (Homo sapiens) (UniProt P04626). The settings on record: at 0.1 µM.
Assay [7] has the same target. The conditions noted are these: at 1 µM.
For assay [8], the target named is Receptor tyrosine-protein kinase erbB-4 (Homo sapiens) (UniProt Q15303). The settings on record: at 0.1 µM.
Sequence of Receptor tyrosine-protein kinase erbB-4 (Homo sapiens) (Q15303 whole entry): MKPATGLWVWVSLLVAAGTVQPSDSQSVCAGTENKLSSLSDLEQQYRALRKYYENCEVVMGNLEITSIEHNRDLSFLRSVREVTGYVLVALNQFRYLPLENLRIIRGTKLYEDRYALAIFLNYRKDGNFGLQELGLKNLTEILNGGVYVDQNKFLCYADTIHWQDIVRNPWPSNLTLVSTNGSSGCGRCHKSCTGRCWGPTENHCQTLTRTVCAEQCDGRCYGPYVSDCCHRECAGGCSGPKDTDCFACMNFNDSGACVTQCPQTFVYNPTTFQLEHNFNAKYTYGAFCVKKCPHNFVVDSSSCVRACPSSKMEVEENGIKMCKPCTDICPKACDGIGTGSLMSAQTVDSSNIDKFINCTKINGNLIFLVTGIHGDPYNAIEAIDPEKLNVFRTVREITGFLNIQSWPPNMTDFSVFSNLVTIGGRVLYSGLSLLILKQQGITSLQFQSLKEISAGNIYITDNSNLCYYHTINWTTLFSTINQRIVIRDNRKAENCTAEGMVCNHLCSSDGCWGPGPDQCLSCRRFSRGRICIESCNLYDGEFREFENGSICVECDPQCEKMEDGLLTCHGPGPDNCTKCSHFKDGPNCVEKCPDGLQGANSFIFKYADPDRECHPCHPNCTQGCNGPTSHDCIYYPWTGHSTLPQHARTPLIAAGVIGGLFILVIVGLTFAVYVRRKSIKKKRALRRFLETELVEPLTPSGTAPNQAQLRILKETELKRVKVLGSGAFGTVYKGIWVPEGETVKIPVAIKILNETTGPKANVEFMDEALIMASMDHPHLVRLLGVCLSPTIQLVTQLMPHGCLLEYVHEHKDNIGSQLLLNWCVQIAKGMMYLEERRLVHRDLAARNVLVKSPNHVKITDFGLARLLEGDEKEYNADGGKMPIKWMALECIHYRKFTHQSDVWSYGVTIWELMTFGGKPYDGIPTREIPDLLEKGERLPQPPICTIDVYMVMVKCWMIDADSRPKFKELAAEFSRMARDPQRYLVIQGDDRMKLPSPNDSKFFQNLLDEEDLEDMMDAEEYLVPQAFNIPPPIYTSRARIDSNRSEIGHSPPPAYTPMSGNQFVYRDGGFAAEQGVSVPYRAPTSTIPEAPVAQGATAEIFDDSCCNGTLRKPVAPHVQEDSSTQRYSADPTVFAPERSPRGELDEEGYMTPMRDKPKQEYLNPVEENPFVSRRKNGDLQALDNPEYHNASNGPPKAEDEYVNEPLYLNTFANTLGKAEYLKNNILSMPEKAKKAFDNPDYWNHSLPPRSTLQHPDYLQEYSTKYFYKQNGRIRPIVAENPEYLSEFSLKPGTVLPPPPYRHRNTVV
For assay [9] the target is unchanged. The settings on record: at 1 µM.
The target in assay [10] is Tyrosine-protein kinase Fer (Homo sapiens) (UniProt P16591). The settings on record: at 0.1 µM.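 Note: reported figures are averaged percent inhibition of FER.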
Sequence of Tyrosine-protein kinase Fer (Homo sapiens) (P16591 whole entry, looked up): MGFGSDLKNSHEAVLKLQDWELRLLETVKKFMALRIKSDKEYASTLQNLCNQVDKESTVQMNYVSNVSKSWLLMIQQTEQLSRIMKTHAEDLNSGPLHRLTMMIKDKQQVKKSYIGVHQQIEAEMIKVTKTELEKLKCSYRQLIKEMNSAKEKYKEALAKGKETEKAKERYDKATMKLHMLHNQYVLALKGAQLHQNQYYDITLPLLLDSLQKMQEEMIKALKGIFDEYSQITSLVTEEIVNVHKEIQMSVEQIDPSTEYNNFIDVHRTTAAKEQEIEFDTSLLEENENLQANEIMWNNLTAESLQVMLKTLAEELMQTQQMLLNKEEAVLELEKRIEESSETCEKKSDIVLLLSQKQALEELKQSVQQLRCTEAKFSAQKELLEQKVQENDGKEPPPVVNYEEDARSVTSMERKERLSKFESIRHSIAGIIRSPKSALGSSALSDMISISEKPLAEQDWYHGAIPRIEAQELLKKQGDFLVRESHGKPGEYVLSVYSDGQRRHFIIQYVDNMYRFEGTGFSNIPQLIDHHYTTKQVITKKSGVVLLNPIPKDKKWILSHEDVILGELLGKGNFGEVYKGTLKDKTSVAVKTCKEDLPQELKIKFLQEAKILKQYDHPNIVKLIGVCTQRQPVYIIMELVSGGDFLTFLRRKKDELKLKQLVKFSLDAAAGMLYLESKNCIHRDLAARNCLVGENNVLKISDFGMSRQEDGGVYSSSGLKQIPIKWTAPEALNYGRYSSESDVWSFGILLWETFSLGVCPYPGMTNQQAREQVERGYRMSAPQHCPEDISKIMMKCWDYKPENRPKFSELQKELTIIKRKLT

The values that follow come from ChEMBL document CHEMBL1961873, “Compounds: GSK PKIS; Assays: Nanosyn kinase panel” (2012).

Sequence of Receptor tyrosine-protein kinase erbB-2 (Homo sapiens) (P04626 whole entry): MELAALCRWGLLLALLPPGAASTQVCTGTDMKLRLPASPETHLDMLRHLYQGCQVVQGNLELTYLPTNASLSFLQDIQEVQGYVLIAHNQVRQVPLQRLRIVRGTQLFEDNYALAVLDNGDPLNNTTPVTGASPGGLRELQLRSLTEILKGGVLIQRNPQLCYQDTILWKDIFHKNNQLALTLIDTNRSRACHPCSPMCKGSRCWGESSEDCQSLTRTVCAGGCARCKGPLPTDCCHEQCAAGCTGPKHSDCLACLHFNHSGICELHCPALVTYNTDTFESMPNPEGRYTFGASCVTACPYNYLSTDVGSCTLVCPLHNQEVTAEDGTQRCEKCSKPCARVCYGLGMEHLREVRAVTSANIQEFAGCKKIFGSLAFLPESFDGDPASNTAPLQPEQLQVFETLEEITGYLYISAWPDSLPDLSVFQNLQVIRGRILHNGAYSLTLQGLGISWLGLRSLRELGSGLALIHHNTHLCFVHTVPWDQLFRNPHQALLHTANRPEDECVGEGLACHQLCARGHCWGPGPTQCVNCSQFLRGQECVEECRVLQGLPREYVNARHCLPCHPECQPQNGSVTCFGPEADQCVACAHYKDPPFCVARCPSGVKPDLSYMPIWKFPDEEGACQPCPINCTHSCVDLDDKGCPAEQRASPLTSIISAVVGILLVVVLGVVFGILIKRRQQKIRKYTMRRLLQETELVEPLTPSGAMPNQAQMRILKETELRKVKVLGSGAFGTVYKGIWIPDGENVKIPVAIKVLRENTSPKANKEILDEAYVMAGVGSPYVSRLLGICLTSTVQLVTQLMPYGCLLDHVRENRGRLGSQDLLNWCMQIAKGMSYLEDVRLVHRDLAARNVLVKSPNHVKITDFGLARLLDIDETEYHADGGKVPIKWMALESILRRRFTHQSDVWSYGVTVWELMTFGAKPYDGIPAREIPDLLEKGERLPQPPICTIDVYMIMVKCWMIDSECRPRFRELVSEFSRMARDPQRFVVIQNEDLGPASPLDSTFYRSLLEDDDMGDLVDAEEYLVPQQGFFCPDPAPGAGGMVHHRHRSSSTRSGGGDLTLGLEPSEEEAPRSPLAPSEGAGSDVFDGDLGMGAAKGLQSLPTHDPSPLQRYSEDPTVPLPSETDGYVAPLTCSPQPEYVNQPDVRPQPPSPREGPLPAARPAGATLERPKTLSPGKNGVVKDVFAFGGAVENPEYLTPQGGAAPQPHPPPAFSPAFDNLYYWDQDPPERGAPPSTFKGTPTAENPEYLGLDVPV

Turning to `COc1ccc(COc2ccc(Cc3cnc(N)nc3N)cc2OC)cc1`, the inhibition in [1] was 8.3%; in [2] it was -1.18%; in [3], -4.82%; in assay [4], 0.94%; in [5], 3.27%; in assay [6], -1.55%. Besides, the inhibition in assay [7] was -2.79%; in assay [8], 3.15%; in [9], 3.43%; in [10], 2.14%.

Turning to `CN(C)c1cc2c(Nc3ccc4nc(Cc5ccccc5)[nH]c4c3)ncnc2cn1`, the inhibition in assay [1] came out at 15.3%; in assay [2], 4.07%; in assay [3], 4.22%; in [4], 4.92%; in assay [5] it was 3.25%; in assay [6], 20%. For the same compound, the inhibition in assay [7] came to 67.7%; in [8] it was 101%; in assay [9], 99.7%; in assay [10], 5.55%.

With `CC(=O)Nc1cccc(C#Cc2cncnc2Nc2ccc(OCc3cccc(F)c3)c(Cl)c2)n1`, the inhibition in assay [1] was 4.49%; in assay [2] it was -4.13%; in [3], -1.83%; in [4] it was -0.8%; in assay [5] it was 0.82%; in assay [6] it was 1.84%. For the same compound, the inhibition in assay [7] was 0.35%; in [8], 18.5%; in assay [9] it was 62.8%; in assay [10], -0.09%.

On to `O=C1Nc2ccc(C(=O)c3ccco3)cc2C1=Cc1cc(Cl)c(O)c(Cl)c1`, for which the inhibition in assay [1] was determined as 15%; in assay [2], 4.56%; in [3], 5.53%; in assay [4], 3.11%; in assay [5] it was 2.52%; in assay [6] it was 0.77%. The inhibition in assay [7] amounted to 4.54%; in assay [8] it was 12.2%; in assay [9], 15.8%; in assay [10] it was 2.31%.

Consider `COc1cccc(-n2ncc3c(N/N=C/c4cccc(F)c4)ncnc32)c1`, for which the inhibition in assay [1] is 4.03%; in assay [2] it was 0.95%; in assay [3] it was -0.77%; in assay [4], -0.91%; in assay [5] it was 0.63%; in assay [6] it was 1.57%. For the same compound, the inhibition in assay [7] was -0.99%; in [8], 1.08%; in assay [9], 2.68%; in assay [10] it was 2.76%.

In the case of `Cc1ccc(C(=O)NC2CCCCC2)cc1-c1ccc(C(=O)NCC2CC2)cc1`, the inhibition in [1] is 7.74%; in assay [2], 5.37%; in assay [3] it was 1.76%; in [4], 1.61%; in assay [5], 0.58%; in assay [6], -0.05%. Moreover, the inhibition in assay [7] was -2.24%; in assay [8] it was 13.3%; in [9] it was 17.9%; in [10], 5.55%.

As to `Cc1ccc(NC(=O)c2ccnc(N3CCCC3)c2)cc1-c1ccc(C(=O)NCC2CC2)cc1`, the inhibition in assay [1] was 6.65%; in assay [2], 1.72%; in assay [3], -1.41%; in assay [4], -3.04%; in assay [5], -2.95%; in assay [6] it was 2.34%. Also, the inhibition in assay [7] is -3.44%; in assay [8], 6.37%; in assay [9] it was 5.79%; in [10], 0.77%.

Regarding `CCc1cccc(NC(=O)Nc2ccc(Oc3ccc4nc(NC(=O)OC)[nH]c4c3)cc2)c1`, the inhibition in [1] was 63%; in assay [2], 6.29%; in assay [3], 3.66%; in assay [4], 15.7%; in assay [5], 27.5%; in assay [6] it was 0.27%. For the same compound, the inhibition in assay [7] stood at 7%; in assay [8], 9.67%; in [9] it was 15.3%; in assay [10], 3.85%.

Regarding `CC1=C(C(=O)Nc2ccc3[nH]ncc3c2)C(c2ccc(F)cc2)NC(=O)N1` (stereo not given), the inhibition in assay [1] was 5.02%; in [2], 3.4%; in assay [3] it was 1.2%; in assay [4] it was -1.65%; in assay [5], 0.92%; in assay [6] it was -0.29%. For the same compound, the inhibition in assay [7] is -0.74%; in [8], 4.16%; in [9], 5.19%; in assay [10] it was 0.09%.

For orientation: inhibition means the drop in the measured response relative to a control, in per cent.
